Key:
Assay in all cases: DAPPL (digital affinity profiling via proximity ligation, sequencing); 10 mM Tris-HCl pH 7.5, 50 mM NaCl, 1 mM DTT, 4% glycerol, room temperature, 30 min; GST-TFs on glutathione beads, 16-mer random dsDNA library, 0.1% formaldehyde crosslink after washing; high values mean tight binding
Conditions in all cases: protein: recombinant; tags: N-terminal GST; dsDNA, one strand shown
[1] = target: T1, FEV (Homo sapiens, UniProt Q99581 1-238)
T1 sequence: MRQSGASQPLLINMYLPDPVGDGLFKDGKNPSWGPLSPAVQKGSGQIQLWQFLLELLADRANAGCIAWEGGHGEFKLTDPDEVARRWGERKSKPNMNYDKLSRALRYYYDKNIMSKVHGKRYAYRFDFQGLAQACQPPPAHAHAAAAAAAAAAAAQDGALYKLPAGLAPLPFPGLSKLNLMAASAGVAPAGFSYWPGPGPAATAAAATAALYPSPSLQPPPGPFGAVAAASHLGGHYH
In short: (§1)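 GST fusions of human transcription factors were expressed in yeast and captured with glutathione beads. Once given DNA barcodes and pooled alongside a tag-only sample, they were incubated for 30 min at room temperature with 200 nmole of a random double-stranded 16-mer DNA library in Tris/NaCl/DTT/glycerol buffer, then washed, crosslinked (0.1% formaldehyde), proximity-ligated, PCR-amplified and sequenced on an Illumina NextSeq500. The binding signal of each hexamer is its read frequency for a factor divided by its frequency for the tag-only sample.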

[2] = target: ETV5 (Homo sapiens, UniProt P41161 1-510)
ETV5, sequence (P41161 whole entry): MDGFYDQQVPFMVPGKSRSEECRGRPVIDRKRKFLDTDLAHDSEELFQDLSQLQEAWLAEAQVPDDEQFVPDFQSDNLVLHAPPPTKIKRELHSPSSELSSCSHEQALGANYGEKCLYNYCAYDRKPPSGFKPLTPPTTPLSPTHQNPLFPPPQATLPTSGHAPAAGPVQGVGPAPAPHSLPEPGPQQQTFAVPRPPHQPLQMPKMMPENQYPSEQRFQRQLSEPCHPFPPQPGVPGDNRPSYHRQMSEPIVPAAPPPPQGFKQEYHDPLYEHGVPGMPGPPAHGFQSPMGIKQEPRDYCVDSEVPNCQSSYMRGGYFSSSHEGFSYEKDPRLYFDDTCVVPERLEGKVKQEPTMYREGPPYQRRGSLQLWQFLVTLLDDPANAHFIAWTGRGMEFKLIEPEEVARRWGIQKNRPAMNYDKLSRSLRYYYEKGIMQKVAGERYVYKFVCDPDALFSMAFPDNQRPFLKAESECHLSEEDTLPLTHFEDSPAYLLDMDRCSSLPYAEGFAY
In short: as §1

[3] = target: T2, SPIC (Homo sapiens, UniProt Q8N5J4 1-248)
T2 sequence: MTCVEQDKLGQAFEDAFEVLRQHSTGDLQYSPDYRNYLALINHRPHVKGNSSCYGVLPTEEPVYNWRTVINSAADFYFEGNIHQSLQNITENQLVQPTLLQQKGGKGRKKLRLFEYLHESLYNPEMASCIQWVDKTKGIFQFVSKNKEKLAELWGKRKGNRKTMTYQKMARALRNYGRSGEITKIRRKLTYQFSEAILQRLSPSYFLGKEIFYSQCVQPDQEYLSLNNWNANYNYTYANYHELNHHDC
In short: as §1

[4] = target: ELF4 (Homo sapiens, UniProt Q99607 1-663)
ELF4, sequence (Q99607 whole entry): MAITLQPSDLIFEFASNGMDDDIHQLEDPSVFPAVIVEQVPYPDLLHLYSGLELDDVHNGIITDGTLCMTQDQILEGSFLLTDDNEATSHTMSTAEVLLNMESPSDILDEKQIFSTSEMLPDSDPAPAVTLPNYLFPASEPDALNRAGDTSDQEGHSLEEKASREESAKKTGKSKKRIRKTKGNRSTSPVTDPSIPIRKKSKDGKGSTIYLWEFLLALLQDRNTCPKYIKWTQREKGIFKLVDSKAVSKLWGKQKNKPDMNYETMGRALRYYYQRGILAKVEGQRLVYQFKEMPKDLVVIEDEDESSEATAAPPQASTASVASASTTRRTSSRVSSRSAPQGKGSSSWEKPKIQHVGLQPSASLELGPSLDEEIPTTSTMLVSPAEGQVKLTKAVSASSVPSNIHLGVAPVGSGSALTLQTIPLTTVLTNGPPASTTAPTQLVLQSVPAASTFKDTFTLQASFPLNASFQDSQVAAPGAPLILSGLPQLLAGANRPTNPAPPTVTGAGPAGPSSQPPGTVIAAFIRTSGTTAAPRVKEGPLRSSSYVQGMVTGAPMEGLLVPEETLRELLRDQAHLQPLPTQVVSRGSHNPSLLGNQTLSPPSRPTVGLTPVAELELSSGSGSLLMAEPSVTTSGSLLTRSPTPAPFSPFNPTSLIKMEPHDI
In short: as §1

[5] = target: T3, ELK4 (Homo sapiens, UniProt P28324-2 1-405)
T3 sequence: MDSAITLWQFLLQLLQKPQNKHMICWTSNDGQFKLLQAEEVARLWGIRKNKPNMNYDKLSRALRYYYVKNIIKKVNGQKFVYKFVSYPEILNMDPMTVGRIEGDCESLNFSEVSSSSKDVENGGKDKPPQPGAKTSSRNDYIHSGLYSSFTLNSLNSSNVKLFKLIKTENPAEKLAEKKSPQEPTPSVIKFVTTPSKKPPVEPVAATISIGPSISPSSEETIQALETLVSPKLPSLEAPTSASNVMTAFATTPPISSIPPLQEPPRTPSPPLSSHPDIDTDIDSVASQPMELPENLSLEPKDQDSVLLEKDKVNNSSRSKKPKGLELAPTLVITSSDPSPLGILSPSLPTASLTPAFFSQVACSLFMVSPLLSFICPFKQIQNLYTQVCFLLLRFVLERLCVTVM
In short: as §1

[6] = target: T4, ETV2 (Homo sapiens, UniProt O00321 1-342)
T4 sequence: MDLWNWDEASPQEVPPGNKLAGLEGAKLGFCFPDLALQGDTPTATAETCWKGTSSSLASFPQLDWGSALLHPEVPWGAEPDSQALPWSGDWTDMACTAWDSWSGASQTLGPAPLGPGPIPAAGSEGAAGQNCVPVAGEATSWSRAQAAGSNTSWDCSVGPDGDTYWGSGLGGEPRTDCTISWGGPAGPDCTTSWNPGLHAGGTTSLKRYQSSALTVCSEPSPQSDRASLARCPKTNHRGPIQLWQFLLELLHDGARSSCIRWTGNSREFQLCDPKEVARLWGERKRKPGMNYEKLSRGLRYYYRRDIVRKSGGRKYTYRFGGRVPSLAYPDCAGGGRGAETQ
In short: as §1

[7] = target: T5, ELF3 (Homo sapiens, UniProt P78545 1-371)
T5 sequence: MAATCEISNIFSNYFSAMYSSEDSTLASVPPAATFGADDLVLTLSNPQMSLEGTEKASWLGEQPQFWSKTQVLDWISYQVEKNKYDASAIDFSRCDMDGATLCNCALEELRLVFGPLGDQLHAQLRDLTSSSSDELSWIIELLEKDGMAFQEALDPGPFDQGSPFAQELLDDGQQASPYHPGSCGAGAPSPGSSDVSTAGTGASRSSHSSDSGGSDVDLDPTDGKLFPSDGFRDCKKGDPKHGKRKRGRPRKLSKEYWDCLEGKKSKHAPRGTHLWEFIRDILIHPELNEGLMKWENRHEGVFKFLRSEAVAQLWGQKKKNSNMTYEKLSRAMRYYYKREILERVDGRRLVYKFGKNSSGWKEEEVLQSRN
In short: as §1

[8] = target: ETV1 (Homo sapiens, UniProt P50549 1-477)
ETV1, sequence (P50549 whole entry): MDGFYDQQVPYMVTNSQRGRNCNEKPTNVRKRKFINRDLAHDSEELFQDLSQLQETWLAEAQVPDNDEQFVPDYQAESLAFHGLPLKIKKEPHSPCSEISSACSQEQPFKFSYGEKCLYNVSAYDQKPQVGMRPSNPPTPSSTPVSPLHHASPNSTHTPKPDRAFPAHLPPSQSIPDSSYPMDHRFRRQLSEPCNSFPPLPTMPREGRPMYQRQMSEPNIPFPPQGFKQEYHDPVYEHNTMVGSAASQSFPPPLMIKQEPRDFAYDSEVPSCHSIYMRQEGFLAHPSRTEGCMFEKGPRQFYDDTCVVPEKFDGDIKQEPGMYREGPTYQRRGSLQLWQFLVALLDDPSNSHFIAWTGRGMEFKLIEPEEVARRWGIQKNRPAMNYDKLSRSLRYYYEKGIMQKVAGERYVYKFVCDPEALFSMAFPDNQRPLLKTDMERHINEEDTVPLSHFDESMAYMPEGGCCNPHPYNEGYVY
In short: as §1

[9] = target: T6, ERF (Homo sapiens, UniProt P50548 1-548)
T6 sequence: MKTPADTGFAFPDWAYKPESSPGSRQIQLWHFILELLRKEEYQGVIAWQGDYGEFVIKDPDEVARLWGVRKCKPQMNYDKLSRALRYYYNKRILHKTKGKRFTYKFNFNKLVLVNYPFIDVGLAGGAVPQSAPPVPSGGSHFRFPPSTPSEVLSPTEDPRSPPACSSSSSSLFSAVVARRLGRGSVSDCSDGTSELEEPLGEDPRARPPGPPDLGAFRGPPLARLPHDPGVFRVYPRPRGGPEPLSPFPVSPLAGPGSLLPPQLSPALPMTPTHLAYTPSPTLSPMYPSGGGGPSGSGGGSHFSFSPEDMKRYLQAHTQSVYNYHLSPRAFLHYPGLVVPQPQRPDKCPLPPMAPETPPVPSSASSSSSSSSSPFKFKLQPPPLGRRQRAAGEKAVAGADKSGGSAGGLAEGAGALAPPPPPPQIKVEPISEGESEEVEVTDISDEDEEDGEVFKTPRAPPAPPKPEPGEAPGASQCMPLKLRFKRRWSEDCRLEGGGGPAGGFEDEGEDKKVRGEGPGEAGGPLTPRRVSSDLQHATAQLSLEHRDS
In short: as §1

[10] = target: T7, ETV3L (Homo sapiens, UniProt Q6ZN32 1-361)
T7 sequence: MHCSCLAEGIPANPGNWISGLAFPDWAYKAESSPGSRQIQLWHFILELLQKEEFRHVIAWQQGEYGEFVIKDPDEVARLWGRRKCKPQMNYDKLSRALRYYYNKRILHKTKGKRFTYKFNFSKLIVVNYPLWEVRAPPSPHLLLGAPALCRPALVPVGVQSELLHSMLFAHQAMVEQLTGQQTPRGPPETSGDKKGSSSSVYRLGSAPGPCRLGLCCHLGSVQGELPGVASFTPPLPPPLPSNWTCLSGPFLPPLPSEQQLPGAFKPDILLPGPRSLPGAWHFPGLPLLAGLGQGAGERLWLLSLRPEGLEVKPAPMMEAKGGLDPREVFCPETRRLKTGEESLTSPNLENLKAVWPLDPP
In short: as §1

[11] = target: T8, ETS2 (Homo sapiens, UniProt P15036 1-469)
T8 sequence: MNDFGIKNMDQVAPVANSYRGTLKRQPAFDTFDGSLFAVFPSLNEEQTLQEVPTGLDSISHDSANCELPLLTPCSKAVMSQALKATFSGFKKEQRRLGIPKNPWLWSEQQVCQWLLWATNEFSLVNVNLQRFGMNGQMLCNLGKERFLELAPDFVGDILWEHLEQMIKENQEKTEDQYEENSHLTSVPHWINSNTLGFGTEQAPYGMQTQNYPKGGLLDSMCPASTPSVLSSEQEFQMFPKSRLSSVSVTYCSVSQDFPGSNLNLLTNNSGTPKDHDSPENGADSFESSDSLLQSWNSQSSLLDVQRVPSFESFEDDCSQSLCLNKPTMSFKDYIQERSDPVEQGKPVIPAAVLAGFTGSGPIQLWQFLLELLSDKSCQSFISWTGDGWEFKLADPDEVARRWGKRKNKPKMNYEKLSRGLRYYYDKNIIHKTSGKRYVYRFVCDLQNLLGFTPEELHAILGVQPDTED
In short: as §1

[12] = target: T9, SPDEF (Homo sapiens, UniProt O95238 1-335)
T9 sequence: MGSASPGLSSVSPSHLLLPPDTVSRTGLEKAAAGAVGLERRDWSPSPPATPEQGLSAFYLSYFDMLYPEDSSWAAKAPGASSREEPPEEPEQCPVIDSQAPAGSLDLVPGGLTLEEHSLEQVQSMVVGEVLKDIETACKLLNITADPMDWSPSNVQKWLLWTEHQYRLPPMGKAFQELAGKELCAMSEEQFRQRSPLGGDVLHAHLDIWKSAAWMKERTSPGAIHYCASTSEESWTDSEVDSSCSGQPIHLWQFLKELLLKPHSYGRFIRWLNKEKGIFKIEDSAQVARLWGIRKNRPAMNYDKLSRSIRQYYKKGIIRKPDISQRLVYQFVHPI
In short: as §1

[13] = target: T10, ETV7 (Homo sapiens, UniProt Q9Y603 1-341)
T10 sequence: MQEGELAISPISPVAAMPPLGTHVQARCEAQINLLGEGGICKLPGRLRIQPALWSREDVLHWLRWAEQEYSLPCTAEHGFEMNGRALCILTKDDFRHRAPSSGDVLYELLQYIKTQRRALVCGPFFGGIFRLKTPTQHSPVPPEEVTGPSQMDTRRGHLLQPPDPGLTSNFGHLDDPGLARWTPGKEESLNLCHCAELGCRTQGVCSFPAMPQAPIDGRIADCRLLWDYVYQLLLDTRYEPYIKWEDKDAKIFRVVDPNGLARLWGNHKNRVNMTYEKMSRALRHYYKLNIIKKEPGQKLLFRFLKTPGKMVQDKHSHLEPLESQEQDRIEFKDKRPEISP
In short: as §1

[14] = target: T11, ELF5 (Homo sapiens, UniProt Q9UKW6-2 1-255)
T11 sequence: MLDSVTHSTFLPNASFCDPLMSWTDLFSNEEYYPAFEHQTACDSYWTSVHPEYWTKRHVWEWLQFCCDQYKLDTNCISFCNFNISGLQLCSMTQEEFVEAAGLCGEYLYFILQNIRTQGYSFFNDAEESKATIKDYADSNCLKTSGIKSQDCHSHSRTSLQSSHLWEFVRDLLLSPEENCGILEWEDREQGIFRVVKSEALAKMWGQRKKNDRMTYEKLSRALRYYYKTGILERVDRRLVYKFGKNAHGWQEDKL
In short: as §1

[15] = target: T12, ETV3 (Homo sapiens, UniProt P41162-2 1-143)
T12 sequence: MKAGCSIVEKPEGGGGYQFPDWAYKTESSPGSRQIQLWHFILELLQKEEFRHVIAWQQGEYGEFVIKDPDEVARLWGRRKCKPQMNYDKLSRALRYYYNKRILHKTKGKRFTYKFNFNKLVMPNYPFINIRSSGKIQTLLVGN
In short: as §1

[16] = target: ETV6 (Homo sapiens, UniProt P41212 1-452)
ETV6, sequence (P41212 whole entry): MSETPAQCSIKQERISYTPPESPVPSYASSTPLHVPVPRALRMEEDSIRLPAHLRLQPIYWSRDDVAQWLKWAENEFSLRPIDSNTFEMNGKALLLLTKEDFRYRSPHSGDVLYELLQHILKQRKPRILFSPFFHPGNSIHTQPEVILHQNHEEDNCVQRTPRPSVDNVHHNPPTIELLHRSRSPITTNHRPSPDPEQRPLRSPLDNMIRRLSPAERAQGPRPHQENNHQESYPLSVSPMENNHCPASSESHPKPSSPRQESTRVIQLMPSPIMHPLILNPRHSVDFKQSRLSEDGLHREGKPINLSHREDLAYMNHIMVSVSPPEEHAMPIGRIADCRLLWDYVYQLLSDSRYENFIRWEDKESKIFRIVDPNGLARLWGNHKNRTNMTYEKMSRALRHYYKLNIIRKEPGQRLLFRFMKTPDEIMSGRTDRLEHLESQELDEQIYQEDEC
In short: as §1

For TGACAC, which binding signal [1] is on record?
Its binding signal is 1.11 fold enrichment (6-mer frequency, TF over GST control).

And the binding signal [2]?
Its binding signal is 1.11 fold enrichment (6-mer frequency, TF over GST control).

What about the binding signal [3] of the same sequence?
The binding signal was 1.07 fold enrichment (6-mer frequency, TF over GST control).

What about the binding signal [4] of the same sequence?
Its binding signal is 1.1 fold enrichment (6-mer frequency, TF over GST control).

What about the binding signal [5] of the same sequence?
Its binding signal is 1.18 fold enrichment (6-mer frequency, TF over GST control).

What about the binding signal [6] of the same sequence?
The binding signal was 1.15 fold enrichment (6-mer frequency, TF over GST control).

And the binding signal [7]?
Its binding signal is 1.14 fold enrichment (6-mer frequency, TF over GST control).

And the binding signal [8]?
The binding signal was 1.1 fold enrichment (6-mer frequency, TF over GST control).

And the binding signal [9]?
The binding signal was 1.3 fold enrichment (6-mer frequency, TF over GST control).

And the binding signal [10]?
The binding signal was 1.22 fold enrichment (6-mer frequency, TF over GST control).

What about the binding signal [11] of the same sequence?
Its binding signal is 1.24 fold enrichment (6-mer frequency, TF over GST control).

And the binding signal [12]?
The binding signal was 1.11 fold enrichment (6-mer frequency, TF over GST control).

And the binding signal [13]?
The binding signal was 1.28 fold enrichment (6-mer frequency, TF over GST control).

What about the binding signal [14] of the same sequence?
Its binding signal is 1.19 fold enrichment (6-mer frequency, TF over GST control).

And the binding signal [15]?
The binding signal was 1.21 fold enrichment (6-mer frequency, TF over GST control).

And the binding signal [16]?
Its binding signal is 1.19 fold enrichment (6-mer frequency, TF over GST control).

What does the source list for TGCACG?
binding signal [1]: 1.15 fold enrichment (6-mer frequency, TF over GST control); binding signal [2]: 1.14 fold enrichment (6-mer frequency, TF over GST control); binding signal [3]: 1.03 fold enrichment (6-mer frequency, TF over GST control); binding signal [4]: 1.13 fold enrichment (6-mer frequency, TF over GST control); binding signal [5]: 1.24 fold enrichment (6-mer frequency, TF over GST control); binding signal [6]: 1.22 fold enrichment (6-mer frequency, TF over GST control); binding signal [7]: 1.26 fold enrichment (6-mer frequency, TF over GST control); binding signal [8]: 1.06 fold enrichment (6-mer frequency, TF over GST control); binding signal [9]: 1.11 fold enrichment (6-mer frequency, TF over GST control); binding signal [10]: 1.1 fold enrichment (6-mer frequency, TF over GST control); binding signal [11]: 1.15 fold enrichment (6-mer frequency, TF over GST control); binding signal [12]: 1.11 fold enrichment (6-mer frequency, TF over GST control); binding signal [13]: 1.19 fold enrichment (6-mer frequency, TF over GST control); binding signal [14]: 1.02 fold enrichment (6-mer frequency, TF over GST control); binding signal [15]: 1.13 fold enrichment (6-mer frequency, TF over GST control); binding signal [16]: 1.06 fold enrichment (6-mer frequency, TF over GST control)
